Potency and affinity values are given separately. Calls of active or inactive are those of the source.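 The calls were made as follows: active = signal drop with fitted half-maximal dose at most twice the top valid dose, active in every repeat; inconclusive = repeats disagree, or flat partial inhibition, or poor fit; inactive = inactive in every repeat, including opposite effects.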
molecular target: Caspase-3 (Homo sapiens) (UniProt P42574); experiment: caspase-3 enzyme inhibitors, selectivity check, dose response, selectivity assay for caspase-6 allosteric inhibitor project, biochemical, fluorescence, cherry-picked samples (AID 743291); conditions: Recombinant caspase-3, Z-DEVD-R110 cleavage fluorescence; series mostly up to 35 µM; activity change, negative = inhibition: at the top concentration
Sequence (P42574 whole entry, looked up): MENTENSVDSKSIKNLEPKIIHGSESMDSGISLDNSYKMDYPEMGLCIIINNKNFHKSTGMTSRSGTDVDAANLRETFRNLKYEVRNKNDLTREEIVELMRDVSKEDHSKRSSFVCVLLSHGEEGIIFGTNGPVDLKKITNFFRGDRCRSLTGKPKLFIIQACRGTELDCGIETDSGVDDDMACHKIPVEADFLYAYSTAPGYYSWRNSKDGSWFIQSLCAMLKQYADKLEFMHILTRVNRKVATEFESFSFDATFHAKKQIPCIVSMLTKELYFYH

Activity change, negative = inhibition, inactive:
O=C(c1cccc(-n2cccc2)c1)N1CCN(S(=O)(=O)c2ccccc2)CC1 -1.52%
COc1ccc(OC)c(Nc2cc3ccccc3c(=O)[nH]2)c1 -0.092%
COc1cc(C)c2c(c1C=O)Oc1c(c(C)c(O)c3c1C(O)OC3=O)OC2=O (stereo not drawn) 4.05%
CCCCN(C(=O)c1cccc(-n2cccc2)c1)c1c(N)n(Cc2ccccc2)c(=O)[nH]c1=O 0.487%
COc1cc(-c2ccc(Nc3ccccc3C(=O)O)c(OC)c2)ccc1Nc1ccccc1C(=O)O -0.885%
CN(C)CCCNc1cc(O)c2ncccc2c1 4.7%
O=C(Nc1ccc(S(=O)(=O)Nc2cnc3ccccc3n2)cc1)c1ccc(Cl)c([N+](=O)[O-])c1 2.61%
CC(C)(C)c1ccc(NC(=O)COC(=O)c2ccc([N+](=O)[O-])s2)cc1 -9.48%
O=C1CN(C(=O)COC(=O)c2ccc([N+](=O)[O-])s2)c2ccccc2N1 3.76%
Oc1cc2c(cc1O)[C@H]1c3ccc(O)c(O)c3OC[C@@]1(O)C2 -5.9%
O=C(O)C1Nc2c(Cl)cc(Cl)c(Cl)c2C2C=CCC12 (stereo not drawn) 6.61%
NS(=O)(=O)c1ccc(NC(=O)COC(=O)c2ccc([N+](=O)[O-])s2)cc1 -0.1%
CCCc1nc2c(=O)n(C)c(=O)nc-2n(C)n1 0.922%
O=C(COC(=O)c1ccc([N+](=O)[O-])s1)Nc1cccc(S(=O)(=O)NC2=NCCCCC2)c1 3.37%
Cc1cccc(NC(=O)CNC(=O)c2cccc(-n3cccc3)c2)c1C -9.13%
CCOC(=O)c1sc2nc(OCCN3CCOCC3)cc(C)c2c1N -0.914%
Cn1cnnc1SCC(=O)Nc1ncc([N+](=O)[O-])s1 -0.172%
Cc1[nH]nc(S(=O)CC(=O)O)c1[N+](=O)[O-] (stereo not drawn) -3.2%
Cc1ccc(C)c(NC(=O)CN(C)C(=O)c2cccc(-n3cccc3)c2)c1 -1.83%
Cc1cc(C=O)c(C)n1-c1cc(C(=O)O)cc(C(=O)O)c1 -0.391%
CC(CNc1ccccc1O)C(=O)O (stereo not drawn) -2.67%
Cc1oc2c(cc(NS(=O)(=O)c3ccc(C(C)C)cc3)c3ccccc32)c1C(=O)O 1.41%
CCCN(C(=O)c1cccc(-n2cccc2)c1)c1c(N)n(Cc2ccccc2)c(=O)[nH]c1=O -0.571%
O=C(COC(=O)c1ccccc1)Nc1ncc([N+](=O)[O-])s1 2.71%
O=c1[nH]c(Nc2ccc(F)cc2)cc2ccccc12 -1.07%
CO[C@H]1CN(C)C(=O)c2cc(NC(C)=O)ccc2OC[C@@H](C)N(C(=O)CC2CC2)C[C@H]1C 5.39%
O=C(C[C@@H]1C[C@H]2c3cc(NC(=O)NC4CCCCC4)ccc3O[C@H]2[C@H](CO)O1)NCc1ccccn1 7.7%
Oc1cc(NCCc2cccnc2)cc2cccnc12 -1.7%
CCCCN(C(=O)c1cccc(-n2cccc2)c1)c1c(N)n(CCC)c(=O)[nH]c1=O -0.777%
Cc1ccc(S(=O)c2ccc([N+](=O)[O-])c3nonc23)cc1 (stereo not drawn) -3.48%
O=C(Nc1ccc2nc3n(c(=O)c2c1)CCCCC3)c1c(F)ccc([N+](=O)[O-])c1F 3.48%
O=C(O)C1CCCCC1C(=O)Nc1cccc(Br)c1 (stereo not drawn) 9.34%
O=C(COC(=O)c1ccc([N+](=O)[O-])s1)Nc1ccccc1 5.67%
Oc1cc(NCCN2CCOCC2)cc2cccnc12 7%
O=c1cc2c(=O)oc3cc(O)c(O)oc3c2c(O)c1O 1.36%
COc1cc(NCCCCC(C)N)c2nccc(C)c2c1 (stereo not drawn) 3.62%
COCCn1c2nc(=O)n(-c3ccccc3)c(=O)c-2nc2ccccc21 0.556%
COc1ccc([N+](=O)[O-])cc1NC(=O)CCS(=O)(=O)c1ccc(Br)cc1 5.2%

Reference: PubChem BioAssay AID743291 (Broad Institute, 2014)
